Laboratory results: PubChem BioAssay (Tox21)
Records with an inconclusive call do not appear. Where a call stands in place of a potency, no number is given. Unmarked numbers belong to inactive results. Activity calls are given as the source filed them. Calls come from the whole dose curve; as a rule, active = well fitted cell-killing curve with a large enough effect in the repeat runs; inconclusive = weak or mixed curves, or effect the other way; inactive = flat fitted curve, though single readings scatter.

Assay: Human pregnane X receptor (PXR) small molecule agonists, qHTS cell viability counter screen (AID 1346977); note: nearly all actives have a fitted effect of over 50% in size
Details: PXR-Luc HepG2 viability, CellTiter-Fluor, 24 h; series mostly up to 92.4 µM
How it was run: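 Cytotoxicity counter screen run in the same wells as the PXR luciferase assay, using PXR-Luc HepG2 cells in charcoal-stripped serum medium. Viability: CellTiter-Fluor fluorescence after 24hr compound treatment.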

SMILES	Potency	activity change, negative = cytotoxicity
CCC(=O)Nc1ccc(O)cc1	inactive	–
CC(=O)Oc1cc(C(C)C)c(OCCN(C)C)cc1C	inactive	–
O=c1[nH]cnc2c1ncn2[C@@H]1O[C@H](CO)[C@@H](O)[C@H]1O	inactive	–
N#Cc1ccc(C(c2ccc(C#N)cc2)n2cncn2)cc1	inactive	–
NS(=O)(=O)c1cc(-c2nn[nH]n2)c(NCc2cccs2)cc1Cl	inactive	–
Cc1c(-c2ccccc2)oc2c(C(=O)OCCN3CCCCC3)cccc2c1=O	inactive	–
OCc1ccccc1O	inactive	–
C[C@@H]1CN(c2c(F)c(F)c3c(=O)c(C(=O)O)cn(C4CC4)c3c2F)C[C@H](C)N1	–	6.01% [at 19 µM]
CC(=O)N(CC(O)CN(C(C)=O)c1c(I)c(C(=O)NCC(O)CO)c(I)c(C(=O)NCC(O)CO)c1I)c1c(I)c(C(=O)NCC(O)CO)c(I)c(C(=O)NCC(O)CO)c1I (stereo not drawn)	inactive	–
CC(C)O	inactive	–
CN1CCN(c2c(F)cc3c(=O)c(C(=O)O)cn(CCF)c3c2F)CC1	inactive	–
CN1CCN(c2c(F)cc3c(=O)c(C(=O)O)cn4c3c2SCC4)CC1	inactive	–
O=c1[nH]c(=O)n([C@H]2C[C@H](O)[C@@H](CO)O2)cc1C(F)(F)F	inactive	–
Cc1nnc(SCC2=C(C(=O)O)N3C(=O)[C@@H](NC(=O)Cn4cnnn4)[C@H]3SC2)s1	inactive	–
CCCCc1ccc2nc(NC(=O)OC)[nH]c2c1	inactive	–
Oc1ccccc1C=NCc1ccccc1	inactive	–
NC/C=C/C(=O)O	inactive	–
COc1ccccc1N1CCN(CCCNc2cc(=O)n(C)c(=O)n2C)CC1	inactive	–
